Reference: PubChem BioAssay (Tox21)
Records with an inconclusive call do not appear. Active and inactive are the calls of the source. Unless noted, calls come from the whole dose curve; as a rule, active = well fitted curve in the direction sought with a large enough effect in the repeat runs; inconclusive = weak or mixed curves; inactive = no such curve, though single readings can be large; an effect the other way counts as inactive or inconclusive.

How the values were obtained:
[1] = qHTS RealTime-Glo MT Cell Viability Assay in HEK293 cells - 24 hour (AID 1224886); note: top concentration of the series differs between compounds; nearly all actives have a fitted effect of over 50% in size
Summary of the method: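 Reads taken at 0, 8, 16, 24, 32 and 40 h from the same wells. HEK293 cells (600/well) carried RealTime-Glo reagents from seeding, with compound added after a 5 h settle at 37 C.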

[2] = qHTS RealTime-Glo MT Cell Viability Assay in HEK293 cells - 8 hour (AID 1224887); note: top concentration of the series differs between compounds; nearly all actives have a fitted effect of over 50% in size
Summary of the method: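 Tox21 screen in HEK293 using RealTime-Glo MT chemistry, with cells and reagent co-dispensed. Luminescence proportional to viable cell number was captured at intervals during 40 h compound exposure at 37 C.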

[3] = A CellTox Green Cytotoxicity Assay to monitor cytotoxicity in HEK293 cells - 16 hour (AID 1224888); note: nearly all actives have a fitted effect of over 35% in size
Summary of the method: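 Seeding of HEK293 cells together with cytotoxicity dye preceded a 5 h incubation at 37 C/5% CO2. Test compounds in DMSO were then added and fluorescence monitored across 40 h.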

[4] = qHTS RealTime-Glo MT Cell Viability Assay in HepG2 cells - 0 hour (AID 1224889); note: nearly all actives have a fitted effect of over 50% in size
Summary of the method: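 HepG2 suspension premixed with RealTime-Glo reagents is plated at 600 cells per well and left 5 h at 37 C/5% CO2. Compounds in DMSO then go in, and bioluminescence reflecting viable cell number is recorded over 40 h.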

[5] = A CellTox Green Cytotoxicity Assay to monitor cytotoxicity in HepG2 cells - 8 hour (AID 1224890); note: nearly all actives have a fitted effect of over 45% in size
Summary of the method: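 Nonlytic assay: viable cells exclude the dye, so fluorescence scales with cell death. HepG2 at 600 cells/well, compounds added after 5 h, signal read across 40 h.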

[6] = qHTS assay to identify small molecule antagonists of the estrogen receptor alpha (ER-alpha) signaling pathway using the BG1 cell line in the presence of 0.1 nM 17-beta-estradiol - cell viability counter screen (AID 1259241); note: nearly all actives have a fitted effect of over 40% in size
Summary of the method: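 Following 5 days in phenol red-free medium with charcoal-stripped serum, VM7Luc4E2 cells received test compounds alongside 0.1 nM 17beta-estradiol (final) at 37C for 22 hr. Live cells were then quantified via protease-substrate fluorescence.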

[7] = qHTS assay to identify small molecule antagonists of the androgen receptor (AR) signaling pathway using the MDA cell line in the presence of 0.5 nM R1881 - cell viability counter screen (AID 1259242); note: nearly all actives have a fitted effect of over 45% in size
Summary of the method: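 R1881 at 0.5 nM final stimulated MDA-kb2 cells during 16 hr compound treatment at 37C. Cytotoxicity read: CellTiter-Fluor fluorescence after 30 min.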

[8] = target: Androgen receptor (Homo sapiens) (UniProt P10275); assay: qHTS assay to identify small molecule antagonists of the androgen receptor (AR) signaling pathway using the MDA cell line in the presence of 0.5 nM R1881 (AID 1259243); note: nearly all actives have a fitted effect of over 50% in size
Androgen receptor (Homo sapiens), sequence (P10275 whole entry, looked up): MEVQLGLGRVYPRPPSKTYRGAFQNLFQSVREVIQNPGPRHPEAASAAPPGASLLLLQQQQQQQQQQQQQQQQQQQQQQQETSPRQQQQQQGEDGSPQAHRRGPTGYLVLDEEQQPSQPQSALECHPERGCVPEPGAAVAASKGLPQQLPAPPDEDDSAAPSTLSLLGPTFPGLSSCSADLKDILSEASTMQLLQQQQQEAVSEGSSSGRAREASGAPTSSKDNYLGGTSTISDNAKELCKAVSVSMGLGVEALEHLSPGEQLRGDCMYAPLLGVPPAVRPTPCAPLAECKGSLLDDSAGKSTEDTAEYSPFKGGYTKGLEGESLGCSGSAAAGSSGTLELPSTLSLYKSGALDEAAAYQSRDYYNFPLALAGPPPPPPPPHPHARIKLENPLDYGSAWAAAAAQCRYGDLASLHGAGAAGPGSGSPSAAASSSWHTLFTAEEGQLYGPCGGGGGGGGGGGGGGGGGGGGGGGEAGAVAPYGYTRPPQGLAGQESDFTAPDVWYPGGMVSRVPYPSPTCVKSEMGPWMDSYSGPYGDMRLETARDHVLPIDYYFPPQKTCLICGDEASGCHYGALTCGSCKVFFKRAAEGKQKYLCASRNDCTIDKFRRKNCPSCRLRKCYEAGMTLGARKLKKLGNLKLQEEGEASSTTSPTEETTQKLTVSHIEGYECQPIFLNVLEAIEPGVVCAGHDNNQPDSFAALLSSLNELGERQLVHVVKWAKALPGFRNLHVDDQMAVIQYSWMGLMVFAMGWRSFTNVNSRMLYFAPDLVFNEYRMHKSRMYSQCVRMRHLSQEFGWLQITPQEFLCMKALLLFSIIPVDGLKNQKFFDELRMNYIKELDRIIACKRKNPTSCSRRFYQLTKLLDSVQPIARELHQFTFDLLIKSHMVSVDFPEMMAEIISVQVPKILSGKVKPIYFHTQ
Summary of the method: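 We exposed MDA-kb2 cells to compounds under 0.5 nM R1881 stimulation for 16 hr at 37C and quantified MMTV-driven luciferase by luminescence.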

[9] = target: Estrogen receptor (Homo sapiens) (UniProt P03372); assay: qHTS assay to identify small molecule antagonists of the estrogen receptor alpha (ER-alpha) signaling pathway using the BG1 cell line in the presence of 0.1 nM 17-beta-estradiol (AID 1259244); note: nearly all actives have a fitted effect of over 50% in size
Estrogen receptor (Homo sapiens), sequence (P03372 whole entry, looked up): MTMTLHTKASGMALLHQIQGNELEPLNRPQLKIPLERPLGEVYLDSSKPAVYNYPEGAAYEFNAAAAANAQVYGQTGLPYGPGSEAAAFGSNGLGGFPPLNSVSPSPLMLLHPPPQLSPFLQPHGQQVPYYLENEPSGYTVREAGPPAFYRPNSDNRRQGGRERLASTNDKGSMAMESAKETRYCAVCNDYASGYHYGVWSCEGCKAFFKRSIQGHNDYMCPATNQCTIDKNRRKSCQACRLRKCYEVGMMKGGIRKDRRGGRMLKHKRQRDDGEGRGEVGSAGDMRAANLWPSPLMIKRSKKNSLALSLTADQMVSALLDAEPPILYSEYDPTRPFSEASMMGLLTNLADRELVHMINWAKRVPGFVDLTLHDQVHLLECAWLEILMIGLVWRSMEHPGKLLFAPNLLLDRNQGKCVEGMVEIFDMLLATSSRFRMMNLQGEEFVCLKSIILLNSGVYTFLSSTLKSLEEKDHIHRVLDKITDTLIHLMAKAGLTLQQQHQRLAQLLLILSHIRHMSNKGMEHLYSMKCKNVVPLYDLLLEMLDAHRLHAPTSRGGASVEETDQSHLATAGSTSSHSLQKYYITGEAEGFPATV
Summary of the method: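 VM7Luc4E2; 4xERE-luciferase; 0.1 nM E2 final; 22 h co-incubation, 37C; ONE-Glo luminescence after 30 min at room temperature.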

[10] = qHTS assay to identify small molecule phospholipidosis (PLD) inducers (AID 1259344; active = well fitted curve in the direction sought with a large enough effect; an effect the other way counts as inactive or inconclusive)
Summary of the method: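 HepG2 cells on collagen I, attached 4 h at 37 C, were co-treated with compound and LipidTOX Red dye for 24 h at 37 C, then fixed with paraformaldehyde plus Hoechst 33342 and imaged by high-content microscopy for phospholipid accumulation.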

Measured: Potency

COC(OC)C(C)c1ccccc1 (centres undefined)
not listed: [10]
inactive: all other assays above

C=C(C)[C@@H]1CC[C@@H](C)C[C@@H]1O
not listed: [8] | [9] | [10]
inactive: all other assays above

CNC(=O)NC
not listed: [10]
inactive: all other assays above

Nc1cc(S(=O)(=O)O)ccc1S(=O)(=O)O
not listed: [8] | [9] | [10]
inactive: all other assays above

C1=CCC(c2ccccc2)CC1 (centres undefined)
not listed: [8] | [9] | [10]
inactive: all other assays above

CCCCC/C=C/CC(=O)OC
not listed: [8] | [9] | [10]
inactive: all other assays above

Cc1cccc(NC(=S)N(C)C)c1
not listed: [8] | [9] | [10]
inactive: all other assays above

O=S(=O)(O)SSS(=O)(=O)O
not listed: [9] | [10]
inactive: all other assays above

CN[C@@H]1[C@H](O)[C@H](NC)[C@H]2O[C@@]3(O)C(=O)C[C@@H](C)O[C@H]3O[C@@H]2[C@H]1O
inactive: all assays above

COc1ccc(/C=N/NC(=O)c2ccncc2)cc1OC
inactive: all assays above

O=c1[nH]c(=O)c2ccccc2o1
not listed: [9]
inactive: all other assays above

O=C1NC2NC(=O)NC2N1 (centres undefined)
not listed: [8] | [9] | [10]
inactive: all other assays above

COCCOCCOCCOC
not listed: [8] | [9] | [10]
inactive: all other assays above

O=C(CN1CCN(Cc2ccc3c(c2)OCO3)CC1)N1c2ccccc2Sc2ccccc21
inactive: [8] | [10]

O=C(O)c1ccccc1C(=O)Nc1ccc(S(=O)(=O)Nc2nccs2)cc1
inactive: [8] | [10]

CCC(C)N (centres undefined)
not listed: [8] | [10]
inactive: all other assays above

CC(=O)OC(C)(C)Cc1ccccc1
inactive: [1] | [2] | [3] | [4] | [6] | [7]

NC(=O)C1(N2CCCCC2)CCN(CCCC(=O)c2ccc(F)cc2)CC1
not listed: [8]
inactive: all other assays above

NS(=O)(=O)c1cc2c(cc1Cl)NC(C(Cl)Cl)NS2(=O)=O (centres undefined)
not listed: [8] | [9]
inactive: all other assays above

Cc1nc2ccccc2c(=O)o1
not listed: [8] | [10]
inactive: all other assays above

COc1cc([N+](=O)[O-])ccc1N
not listed: [6] | [7] | [10]
inactive: all other assays above

Cc1ccccc1OCC1CO1 (centres undefined)
not listed: [8] | [10]
inactive: all other assays above

Cc1cccc(Nc2ccncc2S(=O)(=O)NC(=O)NC(C)C)c1
not listed: [8]
inactive: all other assays above

CCS(=O)(=O)CCn1c([N+](=O)[O-])cnc1C
not listed: [8]
inactive: all other assays above

CCN(CCO)c1cccc(C)c1
not listed: [8] | [10]
inactive: all other assays above

CC(=O)Nc1ccc(C)cc1
not listed: [8] | [10]
inactive: all other assays above

CO/N=C(/C(=O)N[C@@H]1C(=O)N2C(C(=O)O)=C(Cn3nnc(C)n3)CS[C@H]12)c1csc(N)n1
not listed: [8] | [9]
inactive: all other assays above
